Most compounds without a hit are left out; they make up all but 7% or so of the library.
HP1b binding inh: blocks HP1-beta chromodomain binding to methylated histone tails; P83916; AlphaScreen HP1-beta / biotin-H3K9me3 peptide binding; Potency, µM (top dose mostly 114 µM), for inactives: at the top dose activity change, negative = inhibition, hits mostly inhibitors; hit rate 0.56% among 390,000; further: potency means the concentration at half of the fitted maximal effect; nearly all actives have a fitted effect of over 70% in size
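AlphaScreen: HP1-beta (50 nM) preformed 30 min with biotin-H3(1-18)K9me3 peptide (50 nM) in PBS pH 7.4, 0.01% Tween-20. Compound added for 30 min at RT, then streptavidin donor/nickel chelate acceptor beads (10 ug/mL) for 30 min.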
PLK1 PBD inh: inhibitors of human PLK1 polo-box domain binding | hit rate 2.8% among 360,000 | P53350 | Plk1 PBD binding of FITC phosphopeptide, fluorescence polarization | Potency, µM, for the others: max response, negative = inhibition, usual class: inhibitors; further: potency means the concentration at half of the fitted maximal effect; series mostly up to about 57 µM; on the % scale 0 is the no-effect control and ±100 the full control effect; nearly all actives have a fitted effect of over 65% in size
JMJD2A Tudor inh: inhibitors of human JMJD2A Tudor domain. hit rate 4.4% among 390,000. Potency, µM (top dose mostly 114 µM), without a hit: at the top dose activity change, negative = inhibition, hits mostly inhibitors. AlphaScreen JMJD2A-Tudor / H3K4me3 peptide binding; further: potency means the concentration at half of the fitted maximal effect; on the % scale 0 is the no-effect control and ±100 the full control effect; nearly all actives have a fitted effect of over 50% in size
GCN5L2 inh: inhibitors of human GCN5L2 histone acetyltransferase. Q92830. GCN5L2 HAT assay, ThioGlo1 CoA-SH fluorescence. Potency, µM (doses to about 58.9 µM), for the others: at the highest dose activity change, negative = inhibition, usual class: inhibitors. hit rate 0.21% among 390,000. AID 504327; further: potency means the concentration at half of the fitted maximal effect; on the % scale 0 is the no-effect control and ±100 the full control effect
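qHTS, 1536-well. 20nM enzyme, pH 7.5 HEPES/EDTA/Tween-20 buffer; 15 min compound preinc., RT. Start: 75uM H3(1-25), 70uM AcCoA, 50uM ThioGlo1. Read Ex340/Em540 at t=0 (autofluorescence flag) and t=20 min.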
BAZ2B block: blocks human BAZ2B; AID 504333; Potency, µM (highest dose often 114 µM), for the others: at the top dose activity change, negative = inhibition, most hits filed as inhibitors; Q9UIF8; hit rate 4.4% among 360,000; AlphaScreen BAZ2B-H3K14Ac peptide displacement; further: potency means the concentration at half of the fitted maximal effect; on the % scale 0 is the no-effect control and ±100 the full control effect; nearly all actives have a fitted effect of over 60% in size
Target sequence (Q9UIF8 whole entry, looked up): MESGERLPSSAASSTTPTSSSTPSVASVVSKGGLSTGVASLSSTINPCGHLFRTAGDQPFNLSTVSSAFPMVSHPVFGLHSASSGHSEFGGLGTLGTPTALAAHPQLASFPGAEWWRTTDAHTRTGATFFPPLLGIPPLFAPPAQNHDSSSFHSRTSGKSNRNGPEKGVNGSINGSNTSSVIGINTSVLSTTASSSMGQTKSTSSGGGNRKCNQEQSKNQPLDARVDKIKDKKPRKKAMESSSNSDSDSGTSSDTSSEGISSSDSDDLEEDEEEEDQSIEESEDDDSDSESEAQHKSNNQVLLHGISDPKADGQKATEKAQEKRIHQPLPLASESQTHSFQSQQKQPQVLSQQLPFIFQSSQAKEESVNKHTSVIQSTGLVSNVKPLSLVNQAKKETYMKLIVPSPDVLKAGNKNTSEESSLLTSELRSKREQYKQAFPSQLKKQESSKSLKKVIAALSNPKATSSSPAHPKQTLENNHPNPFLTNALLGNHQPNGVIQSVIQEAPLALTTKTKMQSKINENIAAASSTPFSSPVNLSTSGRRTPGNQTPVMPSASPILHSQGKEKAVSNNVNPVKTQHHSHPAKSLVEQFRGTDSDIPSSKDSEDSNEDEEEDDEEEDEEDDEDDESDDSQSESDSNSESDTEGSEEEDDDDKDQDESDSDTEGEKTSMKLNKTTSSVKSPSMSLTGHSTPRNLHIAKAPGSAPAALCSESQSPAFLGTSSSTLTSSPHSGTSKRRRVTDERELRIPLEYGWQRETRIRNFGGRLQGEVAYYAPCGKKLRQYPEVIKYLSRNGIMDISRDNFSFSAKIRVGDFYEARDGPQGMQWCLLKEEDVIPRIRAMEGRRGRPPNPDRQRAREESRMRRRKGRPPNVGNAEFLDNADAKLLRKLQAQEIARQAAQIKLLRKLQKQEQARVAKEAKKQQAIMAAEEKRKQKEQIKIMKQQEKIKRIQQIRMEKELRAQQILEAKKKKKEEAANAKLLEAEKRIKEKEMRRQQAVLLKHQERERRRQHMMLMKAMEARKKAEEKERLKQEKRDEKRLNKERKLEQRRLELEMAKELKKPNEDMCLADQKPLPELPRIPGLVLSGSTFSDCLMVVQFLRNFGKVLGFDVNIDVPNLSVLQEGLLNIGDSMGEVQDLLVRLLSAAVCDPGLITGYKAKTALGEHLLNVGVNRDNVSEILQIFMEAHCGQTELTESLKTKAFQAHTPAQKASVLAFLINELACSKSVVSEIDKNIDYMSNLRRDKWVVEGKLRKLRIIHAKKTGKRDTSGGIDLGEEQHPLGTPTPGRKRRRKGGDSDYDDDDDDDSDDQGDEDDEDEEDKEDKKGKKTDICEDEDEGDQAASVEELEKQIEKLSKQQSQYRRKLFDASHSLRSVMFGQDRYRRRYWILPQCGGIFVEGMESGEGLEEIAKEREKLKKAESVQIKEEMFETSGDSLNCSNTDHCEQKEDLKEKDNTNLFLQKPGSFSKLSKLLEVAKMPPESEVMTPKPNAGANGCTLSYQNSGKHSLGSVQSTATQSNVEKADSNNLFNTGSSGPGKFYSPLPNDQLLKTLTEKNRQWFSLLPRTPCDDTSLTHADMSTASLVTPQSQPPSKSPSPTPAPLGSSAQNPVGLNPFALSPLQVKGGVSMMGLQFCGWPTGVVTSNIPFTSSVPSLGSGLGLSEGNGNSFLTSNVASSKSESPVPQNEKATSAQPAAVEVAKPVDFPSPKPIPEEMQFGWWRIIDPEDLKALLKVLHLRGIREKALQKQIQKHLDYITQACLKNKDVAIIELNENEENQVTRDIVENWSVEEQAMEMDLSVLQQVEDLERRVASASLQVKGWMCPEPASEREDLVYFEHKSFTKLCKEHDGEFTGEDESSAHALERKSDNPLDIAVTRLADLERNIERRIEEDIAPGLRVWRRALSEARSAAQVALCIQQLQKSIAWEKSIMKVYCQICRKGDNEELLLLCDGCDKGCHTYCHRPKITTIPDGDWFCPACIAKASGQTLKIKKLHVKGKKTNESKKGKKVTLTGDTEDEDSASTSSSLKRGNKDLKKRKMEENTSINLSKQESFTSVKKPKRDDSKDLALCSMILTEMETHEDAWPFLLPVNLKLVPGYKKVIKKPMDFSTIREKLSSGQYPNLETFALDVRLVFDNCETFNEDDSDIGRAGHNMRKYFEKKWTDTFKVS
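Inhibition is scored as reduced AlphaScreen emission. The BAZ2B/b-H3(5-23)K14Ac complex (50 nM each) in PBS pH 7.4, 0.01% Tween-20 meets compound (up to 110 uM) for 30 min at RT before bead addition.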
PI5P4K alpha inh: inhibitors of human PI5P4K alpha; PI5P4Kalpha enzyme, ADP-Glo luminescence, 60 min; active compounds read low; P48426; max response, %; hit rate 1.2% among 330,000; active means max response of -50% or lower; inconclusive means between -30% and -50%; inactive means -30% or higher; further: value at the top dose of about 77 µM; on the % scale 0 is the no-effect control and ±100 the full control effect
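Compounds were pin-transferred onto PI5P4Kalpha and substrate in HEPES pH 7.4 buffer with EGTA, CHAPS and 5% DMSO. ATP (5 microM final) started the reaction, which ran 60 minutes at room temperature before ADP-Glo detection.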
The depositor's hits bear a star; ? = inconclusive; · = no result shown; ! = not confirmed by another sample; [ ] = remark or other dose. Unless noted, the call rests on the fitted dose curve; in most records, active means well fitted curve in the direction sought with a large enough effect; inconclusive means small, poorly fitted or top-dose-only effect, or another doubt; inactive means no such curve, though single readings can be large; an effect the other way counts as inactive or inconclusive.

SMILES | HP1b binding inh | PLK1 PBD inh | JMJD2A Tudor inh | GCN5L2 inh | BAZ2B block | PI5P4K alpha inh
COc1cc(NC(=O)CSc2cc(C)c3cc(C)cc(C)c3n2)c(C(=O)O)cc1OC | 10% | ? | -12% | 25% | ? | 4
COc1ccc(C(=O)NCC(=O)OCC(=O)N2CCc3ccccc32)cc1 | 36% | -9% | -20%[57.1 µM] | 0% | · | 3
O=C(CSC1=NS(=O)(=O)c2ccccc21)Nc1ccccc1 | 31% | 11µM* | -15% | -20% | ? | -10
O=C(Nc1ccc(Br)c2ccccc12)c1ccc2ccccc2c1O | ? | ? | ? | -7% | 28µM* | 1
CC1CN(CCS(=O)(=O)c2cc(Cl)ccc2Cl)CC(C)O1 (stereo not drawn) | 18% | 2% | 1% | 0% | 2% | -1
CCC(C(=O)NCc1ccccc1)n1ncn2c(cc3occc32)c1=O (stereo not drawn) | 32% | · | 0% | -1% | -1% | ·
COc1ccc(NC(=O)CSc2nnc(Cc3cccn3C)n2-c2ccc(F)cc2)cc1OC | 5% | -11% | -35% | -9% | 50µM* | -2
CC(CCc1ccccc1)NC(=O)CN1CCN(c2ccc(O)cc2)CC1 (stereo not drawn) | 89µM* | -3% | 45µM* | -10% | ? | -16
O=C(COC(=O)Cc1ccc(Cl)c(Cl)c1)NCc1ccco1 | 6% | -1% | -16% | -2% | ? | 0
CCOc1ccc(Oc2ccc(C(F)(F)F)cc2NC(=O)C2=COCCO2)cc1 | 55% | 3% | 12% | -10% | 4% | 17
O=C(CCN1C(=O)C2C3CC(C(Br)C3Br)C2C1=O)OCC(=O)c1ccccc1 (stereo not drawn) | -4% | 27µM* | 79µM* | -3% | 5% | -7
COc1ccc(C2CC(=O)c3cc(-c4nc(-c5cccc([N+](=O)[O-])c5)cs4)c(=O)n(-c4ccc(C)c(C)c4)c3C2)cc1 (stereo not drawn) | 37% | · | -22% | 1% | -39% | ·
CCCc1nc2c(C)cc(C)cc2c(N)c1CC | -11% | 0% | 4.5µM* | -31% | -34% | ·
CCOc1cc(/C=C(\C#N)C(=O)Nc2cccc(C(=O)O)c2)cc(Br)c1OC(=O)c1ccc(OC)cc1 | ? | 9.5µM* | 56µM* | 25µM* | 50µM* | ?
CC(NCC1COc2ccccc2O1)C(=O)NCc1ccccc1 (stereo not drawn) | 16µM* | -1% | 1.3µM* | -9% | 35µM* | -1
CCOc1ccccc1N1CC(C(=O)Nc2ccc(S(=O)(=O)N3CCCCC3)cc2)CC1=O (stereo not drawn) | 38% | -8% | 5% | -7% | 11% | -11
COc1ccc(C(=O)N2c3ccccc3C=CC2C#N)cc1 (stereo not drawn) | 8% | -16% | -18% | -2% | -7% | ?
O=C(c1ccc(-n2cccn2)cc1)N1CCc2ccccc2C1 | 5% | -11% | -9% | 4% | 0% | 0
CCC(CC)c1nnc(NC(=O)CCS(=O)(=O)Cc2ccccc2)s1 | 6% | 24µM* | -14% | -9% | 1% | 4
O=C(Nc1cc2c3c(c1)CC(=O)N3CCC2)C1CC1 | -2% | -3% | -6% | -1% | 3% | 10
CC(C)(C)c1ccc(Nc2nc(C#N)nc(NC3CCCC3)n2)cc1 | · | · | -18% | · | · | ·
Cc1ccc(OCC(=O)N(C)CC(=O)NCc2ccco2)c(Br)c1 | ? | ? | 35µM* | -18% | 50µM* | ?
Cc1nc(-c2ccc3c(c2)OCCO3)cs1 | 8% | 30µM* | -11% | -1% | -16% | 7
O=C(CSc1nnc(COc2ccccc2)o1)NCCc1ccccc1 | ? | 2.7µM* | 3.2µM* | -7% | 6% | ?
COc1ccccc1C(=O)COC(=O)c1cnc(C)cn1 | 18% | -22% | -3% | -1% | 11% | 5
SMILES | HP1b binding inh | PLK1 PBD inh | JMJD2A Tudor inh | GCN5L2 inh | BAZ2B block | PI5P4K alpha inh
COc1ccc(CNc2ncnc3nc[nH]c23)cc1 | 56% | · | -11% | · | · | ·
CCCn1c(SCC(=O)NC2CC2)nnc1-c1ccccn1 | 15% | -4% | 1% | -3% | ? | 2
Cc1cccc(OCC(=O)Nc2nc(-c3ccncc3)cs2)c1 | 36% | 4% | -7% | -1% | 8% | 1
CNc1ccccc1C(C)(C)c1cc(C)[nH]n1 | 12% | 8.4µM* | ? | -11% | -18% | -18
CCCCc1nc2cc(C(=O)N3CCCCC3C(=O)OC)ccc2o1 (stereo not drawn) | 11% | 27µM* | 22µM* | -4% | -2% | -21
O=C(N/N=C/C=C/c1ccc([N+](=O)[O-])cc1)c1cccs1 | 25% | 0% | -30% | -20% | 50µM* | 0
Brc1cc2c(cc1Br)OCCOCCOCCOCCO2 | -22% | 4.2µM* | 8.9µM* | 1% | -24% | ?
CC(C)c1ccc(OCC(=O)Nc2cccc(C(=O)Nc3ccccc3C(=O)O)c2)cc1 | 35% | ? | -10%[57.1 µM] | -10% | ? | ?
Oc1cccc(C(=S)N2CCCCC2)c1 | -23% | 11µM* | -10%[11.4 µM] | 6% | -20% | -16
CC1(C)C2CCC1(C)C(NCC(O)COc1ccc(C#N)cc1)C2 (stereo not drawn) | -23% | 2% | 13µM* | -13% | 25µM* | -11
CCOC(=O)N1CCN(Cc2nc3cc(NC(C)=O)ccc3n2C(C)C)CC1 | 34% | · | 50µM* | -9% | ? | ·
COc1ccccc1N1CCN(/N=C/c2cc(OC)c(O)c(OC)c2)CC1 | -41% | 11% | 89µM* | -2% | ? | 0
S=C(NCCc1ccccc1)NCCN1CCOCC1 | 50% | 1% | -8% | -1% | -8% | -3
NN=C1c2ccccc2C(=O)C1C(=O)C(c1ccccc1)c1ccccc1 (stereo not drawn) | -7% | 15% | ? | · | · | -51*
CCOc1ccc(/C=C/c2nc(C#N)c(N(C)C)o2)cc1 | 25% | · | -20% | -14% | ? | ·
O=C(c1cc2c(s1)CCC2)N1C(=O)c2ccccc2S1(=O)=O | 21% | -8% | ? | -2% | 50µM* | 0
CCN(CC)c1ccc(-n2c(C)c(C(C)=O)c(C(C)=O)c2C)cc1 | ? | -1% | 89µM* | -8% | · | 0
O=C(COc1ccc(F)cc1)Nc1nnc(S(=O)(=O)N2CCc3ccccc32)s1 | 7% | · | -26% | 0% | ? | ·

Screening data deposited in PubChem by National Center for Advancing Translational Sciences (NCATS).
